SMILES strings stand for the structures. Records with an inconclusive call do not appear. A number with no mark means an inactive call. Activity calls are given as the source filed them. Calls come from the whole dose curve; as a rule, active = well fitted cell-killing curve with a large enough effect; inconclusive = small, poorly fitted or top-dose-only effect, or effect the other way; inactive = flat fitted curve, though single readings scatter. Where a SMILES comes first, the peptide text is derived from it. The star is where a group is joined. PhAc = O=C(Cc1ccccc1)*

This note sets out measurements from PubChem BioAssay (NCATS).
% is set by controls: 0 for no effect and ±100 for the full control effect.

For this experiment, the system named is CASKI. In words: Primary qHTS to identify gynecologic anti-cancer compounds using libraries of approved drugs and bioactive compounds (AID 1345084). Note: nearly all actives have a fitted effect of over 55% in size. The following applies: Gynecologic cancer cell panel viability, ATPlite luminescence, 48 h; series mostly up to 57.5 µM. In a few lines:
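Cells, 1,000 per well, were allowed to settle for 16 h at 37 C before compound addition. Five concentrations were tested for 48 h, and viability was read by ATPlite luminescence after 15 min at room temperature.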
In general terms: qHTS replaces the single test concentration by a dilution series.
Turning to `COC1CC(O[C@H]2CC[C@@]3(C)C(=CC[C@]4(O)C3[C@H](O)[C@@H](O)[C@]3(C)[C@@H]([C@H](C)O)CC[C@@]34O)C2)OC(C)C1OC1CC(OC)C(OC2CC(OC)C(OC3OC(C)C(OC4OC(CO)C(O)C(O)C4O)C(OC)C3O)C(C)O2)C(C)O1` (some centres undefined), the activity change, negative = cytotoxicity was 17.9% [at 11.6 µM].
With `C=C1CCC2[C@](C)(CO)CCC[C@@]2(C)[C@@H]1CCC1=CCOC1=O` (some centres undefined), the call was inactive.
On the same count and under the same terms, then `C=C1CCC[C@]2(C)CC[C@@](O)(C(=C)C(=O)O)C[C@@H]12`, with “inactive”; and `CC1CC(=O)[C@]2(O)C(C(=O)OCCc3ccc(O)cc3)=CO[C@@H](O[C@@H]3O[C@H](CO)[C@@H](O)[C@H](O)[C@H]3O)[C@H]12` (some centres undefined), with “inactive”.
Regarding `COC(=O)C1=COC(O[C@@H]2O[C@H](CO)[C@@H](O)[C@H](O)[C@H]2O)[C@@H]2[C@@](C)(O)[C@@H](OC(=O)/C=C/c3ccccc3)C[C@]12O` (some centres undefined), the molecule was classed as inactive.
The same measure, in the same setting: the same measure for `CCC[C@H](N[C@@H](C)C(=O)N1[C@H](C(=O)O)C[C@@H]2CCCC[C@@H]21)C(=O)O`: “inactive”.
Consider `CC1OC(OC2C(OC(=O)[C@]34CCC(C)(C)C[C@H]3C3=CCC5[C@@]6(C)CC[C@H](OC7OC(C(=O)O)C(O)C(O)C7O)C(C)(C)C6CC[C@@]5(C)[C@]3(C)CC4O)OC(CO)C2O)C(O)C(O)C1OC1OCC(O)C(O)C1O` (some centres undefined), for which the activity change, negative = cytotoxicity was 7.85% [at 11.6 µM].
On to `CCOC(=O)CNC(=O)[C@@H]1CCCN1C(=O)Cc1ccccc1` (PhAc-Pro-Gly-OEt), for which the result was inactive.
For `C/C(=C\CC[C@H](CO)[C@@H]1CC[C@]2(C)C3=C(CC[C@@]12C)[C@@]1(C)CCC(=O)C(C)(C)C1CC3)C(=O)O` (some centres undefined), the result was inactive.
